Molecules are shown by their SMILES. Calls of active or inactive are those of the source. Rule for the calls: active = hit-call score of the fitted dose curve at least 0.9, where 1 is the maximum; inactive = score below 0.9.

This experiment in a line: CCTE_Shafer_MEA_acute_burst_duration_mean: CCTE's Neural Acute Assay for Mean Burst Duration, Shafer Lab (AID 2284014). As to the method: CCTE_Shafer_MEA_acute assay is conducted using Axion Biosystems 48 well microelectrode array (MEA) plates and Maestro recording system. Each well of the MEA plate contains a grid of 16 microelectrodes embedded in the culture surface. Electrically active cells, such as neurons, can be cultured over the electrodes, and electrical activity in these cells can be recorded extracellularly. The spontaneous firing of neurons is captured from each electrode on a microsecond timescale providing both temporally and spatially precise data. […] The CCTE_Shafer_MEA_acute assay uses primary cultures of rat cortical neurons. As these cultures mature over time, neural networks develop functional activity and form cohesive networks in which electrical activity can be highly coordinated. Baseline 40-minute recordings are made on days post-plating 13 or 15, followed by a secondary 40-minute recording after chemical exposure.CCTE_Shafer_MEA_acute_burst_duration_mean is a component of the CCTE_Shafer_MEA_acute assay. It measures the average time from the first spike (action potential firing) to the last spike in a single-electrode burst (temporally-clustered group of spikes) during a recording in a microelectrode array (MEA) using Axion Biosystems Maestro 768 channel amplifier with the AxIS adaptive spike detector. The recordings before and after chemical treatment are used to calculate a percent change in the mean burst duration in each well.Data from the assay component CCTE_Shafer_MEA_acute_burst_duration_mean was analyzed into 1 assay endpoint. This assay endpoint, CCTE_Shafer_MEA_acute_burst_duration_mean, was analyzed in the negative analysis fitting direction relative to DMSO as the negative control and baseline of activity. Using a type of functional reporter, gain or loss-of-signal activity can be used to understand electrical activity.
Spontaneous activity in the cortical cultures was recorded using an Axion Biosystems Maestro 768 channel amplifier and Axion Integrated Studios (AxIS) v1.8 (or later) software. The amplifier recorded from all channels simultaneously (gain = 1200 x; sampling rate = 12.5 kHz/channel): raw signals were filtered with a Butterworth band-pass filter (300-5000 Hz), which filters out slower local field potentials leaving only fast potentials, i.e., "spikes", arising from extracellular currents associated with action potentials (Pine 2006; Wheeler and Nam 2011). On-line spike detection of filtered signals was conducted with the AxIS adaptive spike detector, using a threshold of 8x the root mean squared (rms) noise on each channel. Any electrodes with rms noise levels greater than 5 uV were grounded (e.g., no data were recorded). Once grounded, an electrode was grounded for the duration of the experiment. All recordings were conducted at 37 C. Wells were deemed usable if on the day of the exposure >/= 10 electrodes were active (defined as >/= 5 spikes/min). On DIV 13 or 15, a minimum of three wells from one cortical culture preparation were treated with each compound (0.03-40 uM). Prior to recording baseline activity, each mwMEA plate was placed in the Maestro at 37 C and allowed to sit for 20 min while firing rates stabilized. Baseline activity (40 min) was recorded before the addition of each compound. An additional 40 min of spontaneous activity was recorded in the presence of each compound. Changes in network parameters relative to baseline were assessed following compound treatment.
As for `COc1ccc(C(=O)c2ccccc2O)c(O)c1`, the call was inactive. In the case of `C1CN(CCOCCN2CCOCC2)CCO1`, the molecule was classed as inactive.

`O=[N+]([O-])c1cc(S(=O)(=O)Nc2ccccc2)ccc1Nc1ccccc1`: the outcome was inactive. Turning to `NC(N)=Nc1nc(CSCCC(N)=NS(N)(=O)=O)cs1`, the call was inactive.

On to `COc1cc(CNC(=O)CCCC/C=C/C(C)C)ccc1O`, for which the result was inactive. As for `CCC[Si](OC(C)=O)(OC(C)=O)OC(C)=O`, the molecule was classed as inactive. On the same count and under the same terms, the entry for `CNCCC(Oc1ccc(C(F)(F)F)cc1)c1ccccc1` (stereo unspecified) is “inactive”. Same read-out and setting: the entry for `CN(C)Cc1cc(C(C)(C)C)c(O)c(C(C)(C)C)c1` is “inactive”. As for `COc1ccccc1Oc1c(NS(=O)(=O)c2ccc(C(C)(C)C)cc2)nc(-c2ncccn2)nc1OCCO`, the molecule was classed as inactive.

For orientation: AC50 means the concentration giving half of the maximal activity seen. As for `CN(C)C(=O)C(CCN1CCC(O)(c2ccc(Cl)cc2)CC1)(c1ccccc1)c1ccccc1`, the AC50 is 147 nM (active). As to `CN(C)CCC(c1ccc(Cl)cc1)c1ccccn1` (stereo unspecified), the molecule was called inactive.

Regarding `Cc1c(C(N)=O)cc([N+](=O)[O-])cc1[N+](=O)[O-]`, the result was inactive.

On to `CC[N+](CC)(CC(=O)Nc1c(C)cccc1C)Cc1ccccc1` (tested in a mixture with another compound), for which the call was inactive. For the molecule `CC1(C)S[C@@H]2[C@H](NC(=O)[C@H](N)c3ccccc3)C(=O)N2[C@H]1C(=O)O`, the molecule was called inactive. For `CC1(C)S[C@@H]2[C@H](NC(=O)[C@H](N)c3ccc(O)cc3)C(=O)N2[C@H]1C(=O)O`, the molecule was called inactive.

As to `CC(C)C1OCCN1CCOC(=O)NCCCCCCNC(=O)OCCN1CCOC1C(C)C` (stereo unspecified), the call was inactive.
